# Experimental data taken from PubChem BioAssay AID1578 (Sanford-Burnham Center for Chemical Genomics, 2009).
# Screen size: about 290,000 compounds; about 3,000 (1%) were called active. The entries come from a sample that favours actives as a whole. A number with no mark means an inactive call. Cut-off read from the data, not from the text of the source: active = inhibition mostly above about 36% (no sharp cut-off); inactive = mostly below about 34%.
# Assay: NOD1 signaling inhibitors, primary screen, cell-based, luminescence, uHTS (AID 1578);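 note: HEK-293T reporter cells stimulated with the NOD1 agonist gamma-tri-DAP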
# Conditions: NOD1-driven NF-kB luciferase reporter cells, at 4 µM, stronger effect = higher value
row,Compound,inhibition
1,CCn1c(=O)c(C(=O)NCc2ccccc2)c(O)c2ccccc21,-12.4%
2,C=C(C(=O)c1ccccc1)C(c1ccccc1)C(C)C(=O)c1ccccc1 (stereo not drawn),44.3%
3,CCN(CC)CCCN1C=C2C(=O)C(C)(OC(=O)C3CCCC3)C(=O)C=C2C=C1c1ccsc1 (stereo not drawn),-2%
4,CCCC(=O)Nc1ccccc1NC(=O)c1ccc(OCC)cc1,2.3%
5,COc1ccc(-c2noc(C3CCCN(C(=O)c4cccc(F)c4)C3)n2)cc1 (stereo not drawn),-12.2%
6,CC[n+]1ccc(/C=C/c2c[nH]c3ccccc23)cc1,3.8%
7,Cc1ccc(NC(=O)c2cncc(Br)c2)c(O)c1,66% (active)
8,O=C1c2[nH]nc(-c3ccccc3O)c2C(c2ccccc2)N1Cc1ccco1 (stereo not drawn),-0.4%
9,CCOc1ccccc1N(C)S(=O)(=O)c1ccc2c(c1)N(C(C)=O)CCO2,5.2%
10,Cc1oncc1C(=O)N1CCCC(CO)(Cc2ccc(F)cc2F)C1 (stereo not drawn),-6.9%
11,COc1ccc2c(c1)c1nc3n(c(=O)c1n2CC(=O)Nc1ccccc1)CCS3,-17.5%
12,Cc1cc(Cl)c(S(=O)(=O)Nc2cc(S(=O)(=O)N3CCOCC3)ccc2F)cc1OCC(N)=O,-11.8%
13,O=[N+]([O-])c1ccc(-c2c(O)c3ccccc3c3nc4ccccc4nc23)cc1,87.7% (active)
14,COc1ccc2c(c1)c(CC(=O)Nc1nnc(C3CC3)s1)c(C)n2C(=O)c1ccc(Cl)cc1,64.9% (active)
15,O=C(CCCCl)Nc1c2c(nn1-c1ccccc1)CSC2,-34.6%
16,Cc1cccc(Oc2ccc(N)cc2)c1,-25.9%
17,Cc1cc(=O)oc2cc(NC(=O)c3ccccc3OC(F)F)ccc12,-62.7%
18,O=c1c2ccccc2cnn1-c1ccc(Cl)cc1,-102%
19,Cc1ccc(C)c(N2CCN(C(=O)CCS(=O)(=O)c3cccc4nonc34)CC2)c1,1.8%
20,Cc1cnc(NC(=O)c2c(-c3ccccc3)noc2C)s1,2.4%
21,Cc1cc(Cl)ccc1OCC(=O)Nc1ccncc1,23.8%
22,COc1ccc(-c2nnn(CC(=O)c3ccccc3)n2)cc1OC,-8.9%
23,COc1ccc(S(=O)(=O)N(C)CC(=O)N2CCCC2)cc1OC,-5.3%
24,FC(F)(F)c1cnc(NNC(=S)Nc2ccc(Cl)cc2)c(Cl)c1,104% (active)
25,COC(=O)/C(=N/Nc1ccccc1)N1CCCc2ccccc21,-10.5%
26,Cc1ccccc1C1c2[nH]c3ccccc3c2CCN1CCCn1cccn1 (stereo not drawn),53.6% (active)
27,NC(=O)CN1C(=O)C(O)(CC(=O)/C=C\C=C\c2ccccc2)c2ccccc21 (stereo not drawn),17.8%
28,O=c1c(Cl)c(N2CCCCC2)cnn1-c1nc2ccccc2[nH]1,74.8% (active)
